# Experimental data published in PubChem BioAssay.
# Values without a mark were called inactive. Calls of active or inactive are those of the source.
# Assay: S. pombe growth modifiers, basal conditions – strain 972, OD600, 24 h, no modulator, primary screen (AID 1090);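 also: basal condition with compound alone and no growth modifier present; test concentration not given here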
# Details: S. pombe 972 growth, higher = more signal, called active from +8 up or from −8 down
row,Compound,z-score
1,C=CCOC(=O)[C@H]1[C@@H]2C(=O)O[C@@H](c3ccccc3)[C@@H](c3ccccc3)N2[C@@H](c2ccc(OCCOC(=O)[C@@H]3C[C@@H]4C(=O)N5CCC[C@H]5C(=O)N4[C@@H]3c3ccc(O)cc3)cc2)[C@]12C(=O)Nc1ccccc12,1.64
2,CC(C)OC(=O)CC(=O)CC(O)c1ccc(C#N)cc1 (stereo unspecified),0.331
3,O=C(OCCF)C1=CCC(c2cccc(Cl)c2)O1 (stereo unspecified),-0.988
4,[N-]=[N+]=NCc1ccccc1[C@@H]1OC(c2ccc(OCCCO)cc2)=N[C@]1(Cc1ccccc1N=[N+]=[N-])C(=O)NCc1ccccc1,1.44
5,COc1ccc(C(O)C2C=CC3C(=O)N(c4ccccc4)C(=O)C3N2Nc2ccc([N+](=O)[O-])cc2)cc1OCc1ccccc1 (stereo unspecified),1.57
6,Cc1ccccc1C(O)C1C=CC2C(=O)N(C)C(=O)C2N1N1CCCCC1 (stereo unspecified),0.619
7,COCCOC(=O)N1C(=O)[C@@]2(c3cc(C#CCNC(N)=O)ccc31)[C@H](c1ccccc1OCCO)N1[C@H](c3ccccc3)[C@H](c3ccccc3)OC(=O)[C@H]1[C@@H]2C(N)=O,1.59
8,O=C1C2C=CC(C(O)c3cccs3)N(Nc3ccccc3F)C2C(=O)N1c1ccccc1 (stereo unspecified),0.915
9,COC(=O)C1=CC(CCCO)=CC(C2CC2)N(Cc2sc3ccccc3c2Cl)C=C1C(=O)OC (stereo unspecified),-3.05
10,COCCOC(=O)N1C(=O)[C@@]2(c3cc(C#Cc4ccc(OC)cc4)ccc31)[C@H](C(=O)N1CCN(c3ncccn3)CC1)[C@H]1C(=O)O[C@H](c3ccccc3)[C@H](c3ccccc3)N1[C@@H]2c1ccc(O)cc1,-0.197
11,CN(C)C(=O)[C@]1(CCC(=O)OC(C)(C)C)N=C(c2ccc(OCCCO)cc2)O[C@@H]1c1ccccc1N=[N+]=[N-],0.626
12,C=CCC(OC(C)=O)[C@@H]1[C@@H](N(Cc2cc3ccccc3o2)C(=O)c2ccc(C)cc2)c2cc(OCCCO)ccc2N1C(=O)c1ccc2ccccc2c1 (stereo partly specified),0.116
13,COC(=O)[C@@]1(Cc2ccc(OC)cc2)[C@H]2c3cc(C(=O)N4CCCC4)n(Cc4ccccn4)c3C[C@H]2CN1C(=O)c1ccccc1,0.482
14,Cc1ccc(S[C@]2(C(=O)NCc3ccccc3)CC(=O)N(Cc3ccccc3Cl)[C@@H]2c2ccc(CO)cc2I)cc1,-3.05
15,COc1ccc([Si](C)(C)[C@@H]2[C@@H](CCn3cc([C@H](O)c4ccccc4)nn3)O[C@]3(C(=O)N(Cc4cccc(N5CCOC5=O)c4)c4ccccc43)[C@H]2C)cc1,1.45
16,CCN(CC)c1ccc(N2CC=CC34O[C@@H]5/C=C\CCCOC(=O)C5[C@H]3C(=O)N(C(CO)C(C)C)[C@@H]4C2=O)cc1 (stereo partly specified),-0.193
17,Cc1ccc(S[C@]2(C(=O)NC3CC3)CC(=O)N(Cc3ccccc3)[C@@H]2c2ccc(CO)cc2)cc1,-0.852
18,O=C1OCCC/C=C\[C@H]2OC34C=CCN(Cn5nnc6ccccc65)C(=O)[C@H]3N(CCCCCO)C(=O)[C@@H]4C12 (stereo partly specified),-0.745

row,Compound,z-score
1,CCN(CC)c1ccc(N2CC=CC34O[C@@H]5C=CCCOC(=O)C5[C@H]3C(=O)N(CCCCCO)[C@@H]4C2=O)cc1 (stereo partly specified),-1.3
2,O=C1O[C@@H](c2ccccc2)[C@@H](c2ccccc2)N2[C@@H](c3ccccc3OCCO)[C@]3(C(=O)Nc4ccc(C#CC5(O)CCCCCC5)cc43)[C@@H](C(=O)Nc3nc4ccccc4s3)[C@H]12,1.96
3,CCOC(=O)C1=C[C@@H](C(C)C)N(S(=O)(=O)c2ccc(C)cc2)[C@H]1c1ccc(C(C)C)cc1,2.04
4,C=CCC(OC(C)=O)[C@@H]1[C@@H](N(Cc2cccc3ccccc23)C(=O)c2cccc3ccccc23)c2cc(OCCCO)ccc2N1C(=O)c1ccc2ccccc2n1 (stereo partly specified),0.626
5,[N-]=[N+]=NCc1ccccc1C[C@]1(C(=O)NCCN2CCOCC2)N=C(c2ccc(OCCCO)cc2)O[C@H]1c1ccccc1N=[N+]=[N-],0.246
6,CC1=C2[C@@H](CCc3ccccc3)OB(O)C[C@@H]2n2c(=O)n(-c3ccccc3)c(=O)n2C1,-1.51
7,COc1cc2c(cc1OC)CN(C(=O)[C@@H]1[C@H]3C(=O)O[C@H](c4ccccc4)[C@H](c4ccccc4)N3[C@H](c3ccccc3OCCO)[C@@]13C(=O)Nc1ccc(C#CCNC(N)=O)cc13)CC2,1
8,C=C[C@H](C)[C@@H](O)c1ccc(O)c2ccccc12,-13.3 (active)
9,O=C1O[C@H](c2ccccc2)[C@H](c2ccccc2)N2[C@H]1[C@@H](C(=O)O)[C@]1(C(=O)Nc3ccc(C#CC4(O)CCCCCC4)cc31)[C@H]2c1ccc(OCCO)cc1,0.219
10,CC(=CC1CCCCC1)[C@@H](NC(=O)c1ccc(C(F)(F)F)cc1)c1ccc(-c2ccccc2)cc1,-0.91
11,CN1C(=O)C2C(C1=O)C1C=C(CCCO)C2C(c2cccs2)N1C (stereo unspecified),-0.149
12,CC(C)NC(=O)[C@@]1(Cc2ccccc2I)c2ccccc2C(=O)N(Cc2ccccc2)[C@H]1c1ccc(CO)cc1,-1.5
13,C=C(COC)C(=O)CC[C@H](OC(C)=O)c1cccc(OCCO)c1,-1.34
14,[N-]=[N+]=NCc1ccccc1[C@H]1OC(c2ccc(OCCCO)cc2)=N[C@@]1(CCS(=O)(=O)c1ccccc1)C(=O)N1CCOCC1,0.553
15,COC(=O)[C@@]1(Cc2ccc(OC)cc2)[C@H]2c3cc(C(=O)N4CCCC4)n(CCc4c[nH]c5cc(F)ccc45)c3C[C@H]2CN1C(=O)c1ccccc1,1.2
16,CC(C)CNC(=O)[C@@H]1c2ccccc2C(=O)N(Cc2cc(C(F)(F)F)cc(C(F)(F)F)c2)[C@H]1c1ccc(CO)cc1,-0.989
17,[N-]=[N+]=NCc1ccccc1[C@@H]1OC(c2ccc(OCCCO)cc2)=N[C@]1(Cc1ccccc1)C(=O)N1CCCCC1,-1.09
18,CC(=O)C1=CCC(c2ccccc2)N(S(=O)(=O)c2ccc(C)cc2)C1 (stereo unspecified),0.888
